Compound activity from PubChem BioAssay.
Most compounds without a hit are left out; they make up all but 2.8% or so of the library.
PP5 inh – PP5 (human) phosphatase inhibition; P53041; purified PP5c, OMFP substrate fluorescence; inhibition, % at 6.7 µM; 0.18% of 320,000 active; AID 1987;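 active = inhibition above the campaign's mean inhibition across all tested compounds plus 3 SD, cut at about 9.5% in these data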;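 also: 0% = DMSO only and 100% = 100 µM cantharidin control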
Rev-erbA mod – Rev-erb alpha (human) modulation; activity, % at 10 µM; 0.79% of 370,000 active; P20393; Rev-erbα–FITC-DNA binding, fluorescence polarization, 90 min; AID 1259318;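 active = activity above about 14%, limit read from the data; passing the limit was not always enough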;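 also: 0% = DMSO wells with 35 nM protein and 100% = DMSO wells with 750 nM protein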
Target sequence (P20393 whole entry, looked up): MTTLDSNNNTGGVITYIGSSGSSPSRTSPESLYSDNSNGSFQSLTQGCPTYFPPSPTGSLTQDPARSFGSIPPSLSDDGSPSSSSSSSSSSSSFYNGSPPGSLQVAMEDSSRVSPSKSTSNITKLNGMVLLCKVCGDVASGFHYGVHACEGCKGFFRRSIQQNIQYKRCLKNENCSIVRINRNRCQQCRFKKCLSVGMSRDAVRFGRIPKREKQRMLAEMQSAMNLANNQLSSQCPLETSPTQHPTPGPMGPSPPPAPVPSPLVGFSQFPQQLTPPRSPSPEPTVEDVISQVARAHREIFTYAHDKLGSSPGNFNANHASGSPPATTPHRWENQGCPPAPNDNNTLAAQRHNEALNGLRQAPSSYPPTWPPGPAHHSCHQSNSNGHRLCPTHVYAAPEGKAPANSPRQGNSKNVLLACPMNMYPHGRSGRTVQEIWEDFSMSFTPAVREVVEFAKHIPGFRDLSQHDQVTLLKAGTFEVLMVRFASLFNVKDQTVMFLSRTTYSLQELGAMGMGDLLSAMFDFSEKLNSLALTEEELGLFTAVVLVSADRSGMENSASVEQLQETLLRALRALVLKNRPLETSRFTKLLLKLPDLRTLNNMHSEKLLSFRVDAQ
JMJD2C inh – inhibitors of human GASC-1 (JMJD2C) demethylase. inhibition, % at 2.35 µM. Q9H3R0. GST-JMJD2C(1-420) H3K9me3 demethylation, DELFIA europium. 0.069% of 330,000 active;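 active = more than half of a compound's replicate wells show inhibition beyond 50%, single wells judged on their own value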;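 also: signal counts dimethyl H3K9 product captured on neutravidin plate; 0% = median of DMSO wells and 100% = 0.3 times that DMSO median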
PP1 counter – PP1-alpha (human) inhibition in PP5 counter-screen; purified PP1alpha, OMFP fluorescence; inhibition, % at 6.7 µM; 0.9% of 320,000 active; P62136;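 active = inhibition above the mean inhibition of all tested compounds plus 3 SD, computed separately for each screening campaign, cut at about 15% in these data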
KLK7 zymogen act – proKLK7 (human) activation, primary screen; 0.9% of 370,000 active; AID 652039; activation, % at 7 µM; purified proKLK7, EDANS-DABCYL substrate fluorescence; 100% is mature enzyme control, 0% vehicle;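 active = activation above the mean of all tested compounds plus 3 SD, computed per campaign excluding outliers beyond control limits, cut at about 13% in these data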
PG9 Ab binder – binds the HIV-1 gp120 antibody PG9 | 0.43% of 360,000 active | AID 624416 | inhibition, % at 6.7 µM | TR-FRET gp120-PG9 antibody binding; in the data active = inhibition above about 8.5%
NR1D1 mod conf – Rev-erb alpha (human) modulation, hit confirmation; Rev-erb alpha FITC-DNA binding, fluorescence polarization, 90 min; 61% of 3,000 active; shares compounds with Rev-erbA mod; activation, % at 25 µM;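 active = activation at or above a set limit, or at least 3 SD above the negative control mean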;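 also: 0% = 35 nM protein with DMSO and 100% = 750 nM protein high control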
RORg counter – affects RORgamma DNA binding in a Rev-erb alpha counter-screen; shares compounds with Rev-erbA mod; purified RORgamma protein-FITC-DNA binding, fluorescence polarization; IC50, µM; 8% of 910 active;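 active = Compounds whose fitted half-maximal concentration for disrupting protein-DNA binding is below 10 micromolar; the record names Rev-erb in its text, so the target is in doubt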
* hit, by the source's call; · = no result shown.

SMILES	PP5 inh	Rev-erbA mod	JMJD2C inh	PP1 counter	KLK7 zymogen act	PG9 Ab binder	NR1D1 mod conf	others
CC(=O)C1=C(C)N(Cc2ccc(Br)cc2)C(=S)NC1c1cccc(F)c1 (centres undefined)	·	8.2	·	·	-0.4	0.3	·
CCCn1c(N2CCC(Cc3ccccc3)CC2)nc2c1c(=O)[nH]c(=O)n2C	5.3	-7.8	-1.1	0.2	0.1	-0.8	·
NS(=O)(=O)c1ccc(CNC(=O)CSc2ccccc2)cc1	2.2	1.8	2.7	-1.7	0.0	0.5	·
COc1ccc(C2=NN(C(=O)CSc3nc(=O)n4cc(C)ccc4n3)C(c3ccc(C)cc3)C2)cc1 (centres undefined)	0.7	57.5*	7.1	1.6	-0.1	-1.7	19.8*
CCOC(=O)c1cc2c(=O)n3ccccc3nc2n(Cc2ccco2)c1=NC(=O)c1ccccc1OCC	-1.4	-2.4	4.1	4.6	10.6	0.7	·
Cc1cccc2c(C(=O)n3cccn3)cc(-c3ccccc3Cl)nc12	0.3	30.7*	-7.2	-1.8	0.1	2.4	7.1
CC[C@@H](CCCc1ccc(OC)cc1)CCC(=O)N(c1ccccc1)c1ccccc1	·	-3.6	·	·	0.6	·	·
O=C(c1ccccc1)C1C(c2ccccc2)C1[N+](=O)[O-] (centres undefined)	-2.5	4.1	4.6	1.0	0.3	-2.2	·
Cc1cc(NS(=O)(=O)c2ccc(NC(=O)CSc3nnc(-c4ccco4)n3-c3ccc(Cl)cc3)cc2)nc(C)n1	·	-0.4	·	·	0.2	·	·
O=C(NCc1ccco1)/C(=C/c1cccc(C(F)(F)F)c1)c1nc2ccccc2[nH]1	-1.5	0.7	-1.0	2.9	-1.0	0.0	·
COC(=O)C1=C(C)N(Cc2cccc(C(F)(F)F)c2)C(=NCc2cc(OC)c(OC)c(OC)c2)NC1c1ccccc1C(F)(F)F (centres undefined)	·	1.8	·	·	-0.4	-1.6	·
O=C(Nc1nnc(C2CCCCC2)s1)c1ccc(Br)s1	1.5	95.4*	8.9	-2.8	-0.3	0.9	81.7*	RORg counter=>40
COc1ccc2cc(/C=N/NC(=O)CN(c3ccccc3C)S(=O)(=O)c3ccccc3)c(Cl)nc2c1	0.3	29.3*	12.3	1.5	-2.2	2.9	7.7
CCOc1ccc(CNC(=O)CS(=O)(=O)Cc2nc(-c3ccc(OC)cc3)oc2C)cc1	4.2	26.3*	-2.1	-1.6	0.0	3.6	7.7
c1cc(-c2nnc3n2N=C(c2ccc4c(c2)OCO4)CS3)ccn1	·	1.9	·	·	0.2	·	·
COCCCNC(=O)C[C@H]1C[C@@]2(C(=O)OC)C(=C[C@H](C3CCCC3)O[C@@H]2C)N(Cc2ccco2)C1=O	·	6.2	·	·	0.0	·	·
CC(C)C(=O)N[C@H]1[C@H](O)CCC[C@@]12C(=O)N(Cc1ccccc1)c1ccccc12	·	-1.5	·	·	-0.6	·	·
Cc1ccccc1OCC(=O)Nc1ccccc1N1CCCCC1	0.4	16.7*	-0.1	1.9	0.1	-2.9	16.6
O=C(c1cccc(F)c1)n1ccc2ccc(-c3ccc4ccn(Cc5ccccc5)c4c3)cc21	·	8.1	·	·	-19.6	·	·
Cc1cc2ccccc2nc1SCC(=O)N1c2ccccc2CC1C (centres undefined)	-0.2	146.5*	-1.8	0.1	-0.2	0.8	-1.7
COc1ccc2oc(=O)c(C(=O)NCc3ccc(F)cc3)cc2c1	2.7	29.8*	6.9	0.4	-14.8	2.0	12.7
C/C=C/c1ccc(OCC(=O)Nc2ccc(C(N)=O)cc2)c(OC)c1	-0.1	1.9	-5.4	3.0	-0.9	-1.9	·
COc1cc(OC)cc(-c2c(Sc3ccccc3)c3cc(-c4ccc(OC)c(F)c4)ccc3n2C)c1	·	20.6*	·	·	-0.1	8.2	36.7*	RORg counter=>40
C(=N\Nc1nncc2ccccc12)/c1cccnc1	·	-6.0	·	·	0.4	·	·
Cc1c(C(=O)N2CCN(Cc3ccc4c(c3)OCO4)CC2)sc2ncnc(N3CCN(c4ccccc4F)CC3)c12	5.1	22.0*	2.7	3.5	1.1	-0.9	17.8*
SMILES	PP5 inh	Rev-erbA mod	JMJD2C inh	PP1 counter	KLK7 zymogen act	PG9 Ab binder	NR1D1 mod conf	others
Cc1onc(-c2ccccc2)c1C(=O)Nc1cc(C(F)(F)F)ccc1N1CCOCC1	3.9	22.1*	7.4	0.5	-0.5	1.6	32.7*
O=C(Nc1ccccc1)c1cc(N2CCOCC2)nc2ccccc12	2.4	5.2	-2.6	-1.7	12.5	-0.6	·
CC(=O)Nc1sc(C)c(C)c1C(=O)OCC(=O)NCc1ccc(Cl)cc1	1.0	23.9*	6.2	-3.9	-0.6	7.8	8.5
O=C(CNC(=S)N(CCCN1CCOCC1)Cc1cccs1)N1CCCC1	2.0	-4.2	-17.0	-3.7	0.6	0.8	·
CCSc1nc2cc(C(=O)OC)ccc2c(=O)n1CC	0.1	6.1	-1.5	-3.2	0.0	0.2	·
COCCN(Cc1cc2cc(C)ccc2n2nnnc12)C(=S)Nc1ccccc1C	-1.9	87.4*	-4.7	-0.9	0.2	-1.6	40.4*	RORg counter=>40
COc1ccc(C(=O)Nc2ccccc2C(=O)NC(Cc2ccc(O)cc2)C(=O)NNC(=O)c2ccccc2Cl)cc1 (centres undefined)	1.1	24.2*	-1.5	-0.7	0.5	6.6	18.6*
COc1ccccc1-c1cc(C(=O)O)c2c(=O)n(C)c(=O)n(Cc3ccccc3)c2n1	1.1	-8.1	-3.0	-0.7	1.3	-2.2	·
CC(/C=C1\SC(=S)N(NC(=O)c2ccc(C)cc2)C1=O)=C\c1ccccc1	-0.2	·	2.8	12.7	·	·	·
CC(C)(C)c1ccc(-c2nnc3sc(-c4ccccn4)nn23)cc1	0.3	21.8*	3.7	-11.4	-0.6	4.4	21.0*
Cn1nc(-c2ccccc2)cc1NC(=O)c1ccccc1	3.0	41.2*	8.6	1.1	-0.5	0.6	2.2
CCOc1ccc(-n2c(SCC(=O)c3ccc4ccccc4c3)nnc2-c2ccc(OC)cc2)cc1	·	-1.3	·	·	-0.5	·	·
CCc1ccc(-c2cc(C)no2)cc1S(=O)(=O)N1CCN(c2ccc(C(C)=O)cc2)CC1	1.2	27.5*	-13.4	15.4*	-2.1	1.0	17.5*
CCN(CC(=O)Nc1ccccc1C(F)(F)F)C(=O)CCc1nc2sc3c(c2c(=O)[nH]1)CCCC3	-0.7	20.3*	6.8	-0.2	0.3	5.2	0.1
C[C@H](CO)N1C[C@H](C)[C@@H](CN(C)C(=O)NC2CCCCC2)OCc2cn(nn2)CCCC1=O	·	1.4	·	·	-0.4	2.4	·
Cc1ccc(S(=O)(=O)N2CCCC(C(=O)Nc3c(C)n(C)n(-c4ccccc4)c3=O)C2)cc1 (centres undefined)	·	-5.0	·	·	-0.4	·	·
Cc1[nH][nH]c(=O)c1C(c1c(C)[nH][nH]c1=O)c1cn(Cc2ccc(F)cc2)c2ccccc12	6.3	·	-7.3	13.6	·	·	·
CCC(c1nnnn1Cc1ccccc1)N(Cc1ccco1)Cc1cc2cc(OC)ccc2[nH]c1=O (centres undefined)	4.7	0.9	1.2	7.9	-0.2	0.9	·
